# Reference: the supplement of paper PMC6555819
# Tested on: RARa homodimer (NR concentration 270 nM)
# Assay: PBM binding z-score (relative to random genomic background probes); higher = stronger binding; sequences stand for … in GC…GCGATTGACAGCGTAGAATGAAGG
# Outline: (§1)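 Binding z-scores were set against random background probes. The data came from custom Agilent 4×180K protein-binding microarrays carrying double-stranded probes with 34-nt variable regions, incubated 1 h with ligand-free nuclear receptor dimers. Partner-specific antibodies detected binding, and scanned fluorescence was regression-normalized.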
row,Sequence,PBM binding z-score
1,CATACAGGTTCAGCTAGGCCAGAGTAGGGACGGC,-0.0156
2,TCGAGTAGGTTAGTCGGTGCATTCAGCCAACATA,0.0806
3,CAACCTAGGTCACAGAGGTCAAAGTCCGTGCGTA,2.8
4,ATACCAAGGTGATGGTGAGGTCGTTGATACTAAC,0.462
5,ATCTCTAGGTAACCAACTTCAGTGAATGCCGAAC,0.816
6,CGGCAAAGTTCAAGGTAACGTAACAGAAAGCAGC,0.805
7,CCTGCTTGGTCAATGGTCAGCTAAAGCAGCTCGC,-0.943
8,CGTCCAAGGTCAGAGAGATCAGTGAATGCCGAGT,-0.15
9,ACAGGCAGGTGAGTGAAGGTAACTCAGCTGGACG,-0.662
10,TCTAGCGGGCCAGAGGGTCACTCAAGAGGTACGG,-0.431
11,TCTATTAGCTGAAGGGCAACCGACGAGTCCGTTT,-0.62
12,TCTTGTAGATCAATAGACGTTAAGAAAGTGCGCT,0.424
13,CCTACTGGGCCACAAAAGGTCATTGATTCAGTGA,0.618
14,TAGCCTAGGGCAGATCGGGCCAGTATACGCTATA,-1.26
15,CCTTACGGGTCAAGGTTACAGCACGGGTGGTACG,0.176
16,CTTACTGGGCCAAAAAGGTCATTGATGCCGATAA,1.79
17,CATACAAGGTCAGCTAGGCCAGAGTAGGGACGGC,1.39
18,CCGGCTGGGGCAAGGTTACCATAACGCACAGCCA,-0.728
19,GCAGACAGGTGAAGCGCAGGTAACTCAGGGTGGC,-1.03
20,AGTCAAAGTTCACTAGGTAAAGTAAGATTCAGCT,1.41

row,Sequence,PBM binding z-score
1,CGTCCAAGGTCAAGGTCAGGGAAAGAGACTCGAA,2.88
2,CAAACTAGGTCACCGGAATGTCAAAGTCCGCATG,0.651
3,TGAATGAGGTTAAAGATAAGGGAACGTGGCGTCG,-0.181
4,ATCGAAAGGTCGTCAGGTGAGTATACAGAAAGGC,0.966
5,TCTATTAGTTGAAGGGCATCCGACGAGTCCGTTT,1.77
6,CGTAAAAGTTCAAGGTAACGTAACAGAAAGCAGC,1.29
7,TCAGAGAGGTGAAGGTAACTCAGGTACGCAGTCG,-0.115
8,ATCTCTAGGTAAAGTGCAGTGAAAGATCGATAGA,0.333
9,ATCTCTAGGTAAAAGGTCAGTGAATCCCGAGGAT,1.9
10,TGAATGAGGTTATAGGATCAGGGAACGTTGCAAA,0.469
11,TGAATGAGGTTAGAGATCAGGGAACGTGGCGTCG,-0.00359
12,CGTCCATGGTCAGAGAGGTCAGTGAATGCCGAGT,0.23
13,TCTGCTAGTTCAACGATGGTCAGCTAATCTGCTA,-1.49
14,GATACAGGATCAAGGCCAGAGTACGCGTATTGAT,-0.179
15,CATACTGGGCCATTCAGAGGTCATTGATCATATG,0.758
16,ATCTCTAGGTAAACTTCAGTGAAAGATCGATAGA,1.42
17,TCGAGTAGGTTAGTCGGGGAATTCAGCCAACATA,-0.0152
18,CTACCAAGTTGAACAAGGTCGTTGATTACTATTC,1.44
19,GCTGCTAGGTCAGGTTGGACAGCTAACGGGTACG,-0.846
20,AATACAGGGTCACCGTAGGCCAGAGTACGCACAG,0.752

# Tested on: RARb:RXRa (NR concentration 270 nM, RXRa partner concentration 90 nM)
# Assay: as above
# Outline: as §1
row,Sequence,PBM binding z-score
1,CATACAGGTTCAGCTAGGCCAGAGTAGGGACGGC,1.44
2,TCGAGTAGGTTAGTCGGTGCATTCAGCCAACATA,-0.085
3,CAACCTAGGTCACAGAGGTCAAAGTCCGTGCGTA,5.39
4,ATACCAAGGTGATGGTGAGGTCGTTGATACTAAC,1.17
5,ATCTCTAGGTAACCAACTTCAGTGAATGCCGAAC,0.248
6,CGGCAAAGTTCAAGGTAACGTAACAGAAAGCAGC,5.04
7,CCTGCTTGGTCAATGGTCAGCTAAAGCAGCTCGC,1.01
8,CGTCCAAGGTCAGAGAGATCAGTGAATGCCGAGT,4.62
9,ACAGGCAGGTGAGTGAAGGTAACTCAGCTGGACG,0.283
10,TCTAGCGGGCCAGAGGGTCACTCAAGAGGTACGG,2.2
11,TCTATTAGCTGAAGGGCAACCGACGAGTCCGTTT,1.29
12,TCTTGTAGATCAATAGACGTTAAGAAAGTGCGCT,-0.173
13,CCTACTGGGCCACAAAAGGTCATTGATTCAGTGA,3.95
14,TAGCCTAGGGCAGATCGGGCCAGTATACGCTATA,0.79
15,CCTTACGGGTCAAGGTTACAGCACGGGTGGTACG,4.45
16,CTTACTGGGCCAAAAAGGTCATTGATGCCGATAA,4.03
17,CATACAAGGTCAGCTAGGCCAGAGTAGGGACGGC,4.89
18,CCGGCTGGGGCAAGGTTACCATAACGCACAGCCA,1.64
19,GCAGACAGGTGAAGCGCAGGTAACTCAGGGTGGC,0.497
20,AGTCAAAGTTCACTAGGTAAAGTAAGATTCAGCT,4.74

row,Sequence,PBM binding z-score
1,CGTCCAAGGTCAAGGTCAGGGAAAGAGACTCGAA,5.72
2,CAAACTAGGTCACCGGAATGTCAAAGTCCGCATG,4.37
3,TGAATGAGGTTAAAGATAAGGGAACGTGGCGTCG,2.04
4,ATCGAAAGGTCGTCAGGTGAGTATACAGAAAGGC,3.84
5,TCTATTAGTTGAAGGGCATCCGACGAGTCCGTTT,1.24
6,CGTAAAAGTTCAAGGTAACGTAACAGAAAGCAGC,4.99
7,TCAGAGAGGTGAAGGTAACTCAGGTACGCAGTCG,2.07
8,ATCTCTAGGTAAAGTGCAGTGAAAGATCGATAGA,0.504
9,ATCTCTAGGTAAAAGGTCAGTGAATCCCGAGGAT,4.56
10,TGAATGAGGTTATAGGATCAGGGAACGTTGCAAA,1.48
11,TGAATGAGGTTAGAGATCAGGGAACGTGGCGTCG,1.3
12,CGTCCATGGTCAGAGAGGTCAGTGAATGCCGAGT,3.52
13,TCTGCTAGTTCAACGATGGTCAGCTAATCTGCTA,1.55
14,GATACAGGATCAAGGCCAGAGTACGCGTATTGAT,0.164
15,CATACTGGGCCATTCAGAGGTCATTGATCATATG,3.14
16,ATCTCTAGGTAAACTTCAGTGAAAGATCGATAGA,0.268
17,TCGAGTAGGTTAGTCGGGGAATTCAGCCAACATA,-0.105
18,CTACCAAGTTGAACAAGGTCGTTGATTACTATTC,1.29
19,GCTGCTAGGTCAGGTTGGACAGCTAACGGGTACG,3.39
20,AATACAGGGTCACCGTAGGCCAGAGTACGCACAG,4.8
